This passage reports outcome and AC50 results from PubChem BioAssay (EPA / NIEHS).

In general, AC50 refers to the concentration at which the activity in the assay is half-maximal.

Each structure is given as a SMILES string. Results filed as inconclusive are left out. Activity calls are given as the source filed them. The calls were made as follows, unless noted: active = hit-call score of the fitted dose curve at least 0.9, where 1 is the maximum; inactive = score below 0.9.

Assay [1] in a line: ATG_TAL_CIS: Attagene CIS-FACTORIAL HepG2 Assay for human TAL Basal Promoter (AID 2282966).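 Also: background control endpoint measuring basal TAL promoter reporter mRNA not a specific factor.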 The settings on record: HepG2 Attagene cis-factorial TAL promoter reporter; actives raise or lower the signal. The essentials: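 HepG2 cells were transiently transfected with promoter-driven multiplexed reporter units and dosed for 24 h. Reporter mRNA was measured by RT-PCR with capillary electrophoresis fluorescence; bidirectional fits used DMSO as baseline, serving as a background control.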

A short description of assay [2]: ATG_TGFb_CIS: Attagene CIS-FACTORIAL HepG2 Assay for human Transforming Growth Factor (TGF) (AID 2282967). The note with it: HepG2 Attagene CIS TGFb reporter, mRNA transcription; actives raise or lower the signal. The method in brief:
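Transcript-level reporter readout: HepG2 transfectants, 24 h exposure, RNA to cDNA, reporter-specific PCR, fluorescent primer extension, capillary sizing against ROX standards. Gain- or loss-of-signal relative to DMSO.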

Assay [3] is described as follows: ATG_VDRE_CIS: Attagene CIS-FACTORIAL HepG2 Assay for human Vitamin D Receptor Element (VDRE) (AID 2282968). The note with it: HepG2 VDRE cis-reporter transcription, actives raise or lower the signal. The method in brief: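 Cell-based multiplexed reporter format in human liver HepG2 cells, 24 h post-dose. Fluorescence from capillary electrophoresis of reporter cDNA gives the signal, with DMSO as negative control and baseline.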

In assay [4] the target is Nuclear receptor subfamily 1 group I member 3 (Homo sapiens) (UniProt Q14994). Nature of the assay: ATG_CAR_TRANS: Attagene TRANS-FACTORIAL HepG2 Assay for human Constitutive Androstane Receptor (CAR) (AID 2282969; active = hit-call score of the fitted dose curve at least 0.9, where 1 is the maximum;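 also: activators raise reporter mRNA above DMSO so AC50 marks induction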). The settings on record: HepG2 Attagene TRANS-FACTORIAL CAR reporter. The method in brief:
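HepG2 cells transiently transfected with GAL4-UAS reporter units; TRANS format reads activity of exogenous chimeric NR-Gal4 protein. After 24 h dosing, reporter mRNA quantified by RT-PCR, 6-FAM labelling and capillary electrophoresis; gain of signal fitted against DMSO.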

For assay [5], the target named is X-box-binding protein 1 (Homo sapiens) (UniProt P17861). In words: ATG_Xbp1_CIS: Attagene CIS-FACTORIAL HepG2 Assay for human X-box Binding Protein 1 (XBP1) (AID 2282972). The note with it: HepG2 XBP1 cis-element reporter, Attagene multiplex; actives raise or lower the signal. The essentials: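 Fluorescence-labelled cDNA fragments from reporter transcripts, separated by capillary electrophoresis, give the signal. Source: HepG2 cells transfected with promoter-driven reporter units, harvested 24 h post-dose. DMSO served as reference for bidirectional curve fitting.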

The nature of assay [6]: ATG_M_19_TRANS: Attagene TRANS-FACTORIAL HepG2 Assay for M19 Transcription Factor (Internal Marker) (AID 2282974; active = hit-call score of the fitted dose curve at least 0.9, where 1 is the maximum). The settings on record: HepG2 Attagene TRANS-FACTORIAL M19 internal marker reporter. The essentials: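 24 h chemical exposure of transiently transfected HepG2 (MRTU library). RNA → oligo(dT) RT → PCR → 6-FAM labelling → HpaI cut → CE fluorescence. Positive-direction fit vs DMSO baseline; background internal-marker readout.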

Assay [7] in a line: ATG_GAL4_TRANS: Attagene TRANS-FACTORIAL HepG2 Assay for GAL4 (Internal Marker) (AID 2282976; active = hit-call score of the fitted dose curve at least 0.9, where 1 is the maximum). The settings on record: HepG2 Attagene TRANS GAL4 internal marker reporter. The method in brief:
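HepG2 cells transiently transfected with multiplexed GAL4-UAS reporter constructs were dosed for 24 h. Reporter mRNA was measured by RT-PCR, 6-FAM primer extension, HpaI digestion and capillary electrophoresis, and gain of signal was fitted relative to DMSO.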

The target of assay [8] is Glucocorticoid receptor (Homo sapiens) (UniProt P04150). Nature of the assay: ATG_GR_TRANS: Attagene TRANS-FACTORIAL HepG2 Assay for human Glucocorticoid Receptor (GR) (AID 2282978; active = hit-call score of the fitted dose curve at least 0.9, where 1 is the maximum;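 also: activators score as hits since higher reporter transcript over DMSO is fitted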). The note with it: HepG2 Attagene TRANS GR reporter, mRNA transcription. The method in brief: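 Transient MRTU transfection of HepG2 (GAL4-UAS reporters, exogenous NR-GAL4 chimeras), 24 h dosing. Readout: reporter transcript via RT-PCR + capillary electrophoresis fluorescence. Positive direction vs DMSO baseline.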

Assay [9] deals with Oxysterols receptor LXR-beta (Homo sapiens) (UniProt P55055). In words: ATG_LXRb_TRANS: Attagene TRANS-FACTORIAL HepG2 Assay for human Liver X Receptor beta (LXRb) (AID 2282981; active = hit-call score of the fitted dose curve at least 0.9, where 1 is the maximum). The settings on record: HepG2 Attagene TRANS GAL4-LXRb reporter, mRNA. The essentials: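 Gain-of-signal mRNA reporter endpoint, DMSO as negative control. Transiently transfected HepG2 cells carrying the NR-Gal4 chimera and GAL4-UAS reporter units were treated 24 h; transcripts quantified by RT-PCR and capillary electrophoresis fluorescence.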

A short description of assay [10]: ATG_M_32_TRANS: Attagene TRANS-FACTORIAL HepG2 Assay for M32 Transcription Factor (Internal Marker) (AID 2282984; active = hit-call score of the fitted dose curve at least 0.9, where 1 is the maximum). The settings on record: HepG2 Attagene TRANS M32 internal marker reporter. The method in brief: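 Capillary electrophoresis of 6-FAM-labelled reporter fragments gives the signal; data fitted for gain over DMSO negative control. Source: HepG2 cells bearing transient multiple reporter transcription units, 24 h exposure.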

In assay [11] the target is Nuclear receptor subfamily 4 group A member 2 (Homo sapiens) (UniProt P43354). Nature of the assay: ATG_NURR1_TRANS: Attagene TRANS-FACTORIAL HepG2 Assay for human Nuclear Receptor Related Protein 1 (NURR1) (AID 2282985; active = hit-call score of the fitted dose curve at least 0.9, where 1 is the maximum). The settings on record: HepG2 Attagene TRANS reporter, mRNA readout. The essentials:
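HepG2 / transient MRTU transfection / 24 h compound exposure / RT-PCR + CE fluorescence of reporter mRNA / gain-of-signal vs DMSO.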

Assay [12] addresses Nuclear respiratory factor 1 (Homo sapiens) (UniProt Q16656). In words: ATG_NRF1_CIS: Attagene CIS-FACTORIAL HepG2 Assay for human Nuclear Respiratory Factor 1 (NRF1) Orphan Gene (AID 2282987). The note with it: HepG2 NRF1 cis-element reporter, Attagene multiplex; actives raise or lower the signal. The method in brief:
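Endogenous NRF1-driven reporter transcription measured in transiently transfected human HepG2 liver cells. Readout: reporter mRNA by RT-PCR and capillary electrophoresis with fluorescence detection, 24 h post-dosing. Gain or loss of signal fitted relative to DMSO baseline.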

A short description of assay [13]: ATG_NFI_CIS: Attagene CIS-FACTORIAL HepG2 Assay for human Nuclear Factor I (NFI) (AID 2282989). The settings on record: HepG2 cis-regulatory reporter, NFI response element transcription; actives raise or lower the signal. The method in brief: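 After transient transfection of HepG2 with cis-promoter reporter constructs and 24 h dosing, RNA is reverse-transcribed, amplified, 6-FAM end-labelled and HpaI-digested before capillary analysis. Bidirectional curve fitting against DMSO.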

In assay [14] the target is Myc proto-oncogene protein (Homo sapiens) (UniProt P01106). Nature of the assay: ATG_Myc_CIS: Attagene CIS-FACTORIAL HepG2 Assay for human Myelocytomatosis (Myc) Proto-Oncogene Transcription Factor (AID 2282990). The note with it: HepG2, Attagene cis-reporter transcription factor activity; actives raise or lower the signal. The method in brief:
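Fluorescence intensity of reporter-specific cDNA fragments, separated by capillary electrophoresis, gives the signal. Transfected HepG2 cells carrying cis-promoter reporter constructs are incubated with compound for 24 h; DMSO serves as baseline.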

Assay [15] addresses Steroid hormone receptor ERR1 (Homo sapiens) (UniProt P11474). In words: ATG_ERRa_TRANS: Attagene TRANS-FACTORIAL HepG2 Assay for human Estrogen-Related Receptor alpha (ERRa) (AID 2282971; active = hit-call score of the fitted dose curve at least 0.9, where 1 is the maximum). The note with it: HepG2 Attagene TRANS reporter, ERRa transactivation. The method in brief:
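HepG2 cells transiently transfected with multiplexed GAL4-UAS reporter units reading chimeric ERRa-Gal4 activity; 24 h compound exposure. Reporter mRNA measured by RT-PCR, 6-FAM labelling, HpaI digest and capillary electrophoresis; gain of signal fitted versus DMSO baseline.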

For assay [16], the target named is Estrogen-related receptor gamma (Homo sapiens) (UniProt P62508). In words: ATG_ERRg_TRANS: Attagene TRANS-FACTORIAL HepG2 Assay for human Estrogen-Related Receptor gamma (ERRg) (AID 2282977; active = hit-call score of the fitted dose curve at least 0.9, where 1 is the maximum;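 also: hits increase reporter signal over DMSO so potencies reflect activators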). The settings on record: HepG2 Attagene TRANS reporter, ERRg transactivation. The method in brief:
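Transient HepG2 transfectants, 24 h compound exposure, GAL4-UAS reporter mRNA by RT-PCR/6-FAM labelling/capillary electrophoresis; positive direction vs DMSO.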

Assay [17] deals with Bile acid receptor (Homo sapiens) (UniProt Q96RI1). Nature of the assay: ATG_FXR_TRANS: Attagene TRANS-FACTORIAL HepG2 Assay for Farnesoid X Receptor (FXR) (AID 2282979; active = hit-call score of the fitted dose curve at least 0.9, where 1 is the maximum;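 also: hits raise reporter mRNA above DMSO so AC50 marks FXR activation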). The settings on record: HepG2 Attagene TRANS FXR-GAL4 reporter transcription. The method in brief:
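HepG2 cells transiently transfected with reporter constructs in which a chimeric FXR-GAL4 protein drives a GAL4-UAS reporter; 24 h compound exposure. Reporter mRNA measured by RT-PCR, FAM labelling, HpaI digestion and capillary electrophoresis; gain-of-signal versus DMSO.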

Assay [18] in a line: ATG_M_06_TRANS: Attagene TRANS-FACTORIAL HepG2 Assay for M06 Transcription Factor (Internal Marker) (AID 2282983; active = hit-call score of the fitted dose curve at least 0.9, where 1 is the maximum;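 as to AC50: potency for rise in reporter mRNA above DMSO baseline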). The settings on record: HepG2 Attagene TRANS M06 internal marker reporter. The method in brief: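 HepG2 cells transiently transfected with multiplexed GAL4-UAS reporter transcription units; after 24 h compound exposure, reporter mRNA measured by RT-PCR, FAM-labelled primer extension, HpaI digestion and capillary electrophoresis. Gain-of-signal fitted versus DMSO baseline; background control readout.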

Assay [19] deals with Transcriptional activator Myb (Homo sapiens) (UniProt P10242). Nature of the assay: ATG_Myb_CIS: Attagene CIS-FACTORIAL HepG2 Assay for human Myeloblastosis (Myb) Proto-Oncogene Transcription Factor (AID 2282986). The note with it: HepG2 Attagene CIS-FACTORIAL Myb reporter transcription; actives raise or lower the signal. The method in brief:
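HepG2, transient MRTU transfection (cis-element promoters, endogenous TF activity), 24 h compound exposure. Readout: reporter mRNA via RT-PCR, 6-FAM labeling, HpaI digest, capillary electrophoresis. Gain/loss fit vs DMSO.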

Sequence of Myc proto-oncogene protein (Homo sapiens) (P01106 whole entry, looked up, the tested form may be a part): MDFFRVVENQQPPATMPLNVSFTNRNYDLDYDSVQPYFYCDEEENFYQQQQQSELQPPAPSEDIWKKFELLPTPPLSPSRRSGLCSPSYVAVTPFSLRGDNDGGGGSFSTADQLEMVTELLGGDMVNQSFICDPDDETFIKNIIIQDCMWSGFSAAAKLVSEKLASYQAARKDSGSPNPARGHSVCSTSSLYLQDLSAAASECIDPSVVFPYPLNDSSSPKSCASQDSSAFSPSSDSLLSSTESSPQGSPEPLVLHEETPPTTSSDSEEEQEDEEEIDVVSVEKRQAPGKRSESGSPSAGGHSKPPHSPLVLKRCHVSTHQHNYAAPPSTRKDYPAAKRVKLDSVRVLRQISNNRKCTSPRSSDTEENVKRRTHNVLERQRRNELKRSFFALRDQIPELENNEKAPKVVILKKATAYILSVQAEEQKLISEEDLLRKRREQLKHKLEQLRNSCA
Sequence of Nuclear respiratory factor 1 (Homo sapiens) (Q16656 whole entry, looked up): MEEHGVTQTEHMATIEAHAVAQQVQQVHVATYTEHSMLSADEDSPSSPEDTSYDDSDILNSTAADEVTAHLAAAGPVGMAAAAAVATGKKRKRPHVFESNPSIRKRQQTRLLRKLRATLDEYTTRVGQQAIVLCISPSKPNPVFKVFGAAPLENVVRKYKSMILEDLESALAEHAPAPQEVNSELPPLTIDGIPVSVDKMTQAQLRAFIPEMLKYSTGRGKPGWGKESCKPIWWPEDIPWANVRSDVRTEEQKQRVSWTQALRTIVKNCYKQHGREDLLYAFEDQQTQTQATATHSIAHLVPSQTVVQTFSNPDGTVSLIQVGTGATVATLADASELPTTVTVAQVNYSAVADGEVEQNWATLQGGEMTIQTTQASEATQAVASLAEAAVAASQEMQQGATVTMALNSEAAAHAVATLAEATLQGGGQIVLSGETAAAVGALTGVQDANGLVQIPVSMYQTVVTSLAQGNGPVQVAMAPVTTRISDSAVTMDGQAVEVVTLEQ
Sequence of Nuclear receptor subfamily 1 group I member 3 (Homo sapiens) (Q14994 whole entry, looked up, the tested form may be a part): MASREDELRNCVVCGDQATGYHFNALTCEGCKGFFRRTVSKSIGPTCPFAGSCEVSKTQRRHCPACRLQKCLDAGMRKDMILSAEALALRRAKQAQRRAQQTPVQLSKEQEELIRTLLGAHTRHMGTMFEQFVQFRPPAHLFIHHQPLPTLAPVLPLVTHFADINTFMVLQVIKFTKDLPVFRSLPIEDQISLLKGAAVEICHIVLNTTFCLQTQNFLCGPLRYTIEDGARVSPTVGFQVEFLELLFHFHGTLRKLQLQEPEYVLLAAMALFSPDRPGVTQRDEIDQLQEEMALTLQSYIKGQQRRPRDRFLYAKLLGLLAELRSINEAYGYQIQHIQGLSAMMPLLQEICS
Sequence of X-box-binding protein 1 (Homo sapiens) (P17861 whole entry, looked up, the tested form may be a part): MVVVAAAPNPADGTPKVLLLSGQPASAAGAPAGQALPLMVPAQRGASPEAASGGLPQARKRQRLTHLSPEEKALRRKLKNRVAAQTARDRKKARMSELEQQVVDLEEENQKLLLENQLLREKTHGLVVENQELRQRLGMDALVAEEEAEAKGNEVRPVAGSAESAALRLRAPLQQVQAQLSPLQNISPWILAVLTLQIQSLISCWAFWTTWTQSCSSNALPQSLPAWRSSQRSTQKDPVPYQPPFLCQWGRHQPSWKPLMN
Sequence of Transcriptional activator Myb (Homo sapiens) (P10242 whole entry, looked up): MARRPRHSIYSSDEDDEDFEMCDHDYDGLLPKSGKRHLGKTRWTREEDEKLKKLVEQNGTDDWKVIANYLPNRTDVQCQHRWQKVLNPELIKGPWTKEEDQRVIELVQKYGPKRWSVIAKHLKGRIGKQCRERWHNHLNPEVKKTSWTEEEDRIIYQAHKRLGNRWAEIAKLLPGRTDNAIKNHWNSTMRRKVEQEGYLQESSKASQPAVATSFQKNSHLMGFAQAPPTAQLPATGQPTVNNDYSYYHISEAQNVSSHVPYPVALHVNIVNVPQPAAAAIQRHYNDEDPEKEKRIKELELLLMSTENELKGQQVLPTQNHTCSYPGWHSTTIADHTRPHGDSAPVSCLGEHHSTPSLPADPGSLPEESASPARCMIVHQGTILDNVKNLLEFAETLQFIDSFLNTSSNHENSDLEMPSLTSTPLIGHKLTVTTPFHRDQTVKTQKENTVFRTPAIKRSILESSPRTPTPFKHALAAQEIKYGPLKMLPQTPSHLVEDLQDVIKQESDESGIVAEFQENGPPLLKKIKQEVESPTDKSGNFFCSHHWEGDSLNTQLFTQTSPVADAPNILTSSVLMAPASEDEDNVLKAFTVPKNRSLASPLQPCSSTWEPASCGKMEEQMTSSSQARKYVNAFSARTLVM
Sequence of Glucocorticoid receptor (Homo sapiens) (P04150 whole entry, looked up, the tested form may be a part): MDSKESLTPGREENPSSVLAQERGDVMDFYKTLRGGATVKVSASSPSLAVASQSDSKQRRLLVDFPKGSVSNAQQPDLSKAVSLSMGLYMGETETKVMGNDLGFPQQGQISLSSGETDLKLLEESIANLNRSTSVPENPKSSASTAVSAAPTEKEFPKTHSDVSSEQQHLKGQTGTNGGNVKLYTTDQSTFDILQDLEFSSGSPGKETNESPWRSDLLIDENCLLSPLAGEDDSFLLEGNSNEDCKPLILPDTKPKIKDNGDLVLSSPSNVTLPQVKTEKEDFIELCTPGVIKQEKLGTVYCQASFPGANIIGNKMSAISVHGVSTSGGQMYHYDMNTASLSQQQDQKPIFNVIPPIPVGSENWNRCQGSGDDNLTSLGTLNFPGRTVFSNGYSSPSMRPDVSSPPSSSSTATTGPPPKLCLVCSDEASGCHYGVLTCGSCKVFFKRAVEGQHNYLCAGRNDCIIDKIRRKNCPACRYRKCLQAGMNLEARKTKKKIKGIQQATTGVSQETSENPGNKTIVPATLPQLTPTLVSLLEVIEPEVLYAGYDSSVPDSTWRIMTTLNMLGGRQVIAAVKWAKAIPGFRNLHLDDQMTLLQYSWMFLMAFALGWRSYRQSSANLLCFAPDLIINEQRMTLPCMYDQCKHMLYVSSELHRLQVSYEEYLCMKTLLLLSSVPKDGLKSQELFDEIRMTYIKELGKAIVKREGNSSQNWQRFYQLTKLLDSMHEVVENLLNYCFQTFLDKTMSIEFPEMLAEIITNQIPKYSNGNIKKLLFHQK
Sequence of Oxysterols receptor LXR-beta (Homo sapiens) (P55055 whole entry, looked up, the tested form may be a part): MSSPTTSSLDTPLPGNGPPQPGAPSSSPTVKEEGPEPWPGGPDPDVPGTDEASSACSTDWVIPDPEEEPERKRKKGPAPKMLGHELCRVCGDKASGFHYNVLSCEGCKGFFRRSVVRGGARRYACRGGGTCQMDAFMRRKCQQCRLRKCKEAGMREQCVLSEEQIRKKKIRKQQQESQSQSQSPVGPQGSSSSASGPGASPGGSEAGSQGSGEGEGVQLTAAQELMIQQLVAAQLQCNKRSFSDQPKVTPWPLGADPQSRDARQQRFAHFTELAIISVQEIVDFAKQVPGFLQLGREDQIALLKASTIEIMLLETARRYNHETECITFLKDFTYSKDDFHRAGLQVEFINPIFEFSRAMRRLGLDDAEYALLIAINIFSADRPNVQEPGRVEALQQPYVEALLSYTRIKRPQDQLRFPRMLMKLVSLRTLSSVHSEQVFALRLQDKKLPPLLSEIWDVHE
Sequence of Steroid hormone receptor ERR1 (Homo sapiens) (P11474 whole entry, looked up, the tested form may be a part): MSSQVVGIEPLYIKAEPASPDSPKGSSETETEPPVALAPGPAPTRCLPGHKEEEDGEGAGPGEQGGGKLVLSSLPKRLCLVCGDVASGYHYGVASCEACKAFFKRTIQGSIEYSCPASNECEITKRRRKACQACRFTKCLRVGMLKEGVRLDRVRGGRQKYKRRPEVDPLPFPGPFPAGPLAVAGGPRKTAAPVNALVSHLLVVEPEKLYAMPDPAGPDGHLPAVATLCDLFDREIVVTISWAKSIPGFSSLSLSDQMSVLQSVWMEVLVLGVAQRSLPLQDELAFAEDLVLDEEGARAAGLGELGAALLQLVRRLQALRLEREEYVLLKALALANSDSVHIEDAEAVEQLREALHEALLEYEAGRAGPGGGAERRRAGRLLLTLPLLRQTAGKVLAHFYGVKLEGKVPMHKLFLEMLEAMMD
Sequence of Bile acid receptor (Homo sapiens) (Q96RI1 whole entry, looked up, the tested form may be a part): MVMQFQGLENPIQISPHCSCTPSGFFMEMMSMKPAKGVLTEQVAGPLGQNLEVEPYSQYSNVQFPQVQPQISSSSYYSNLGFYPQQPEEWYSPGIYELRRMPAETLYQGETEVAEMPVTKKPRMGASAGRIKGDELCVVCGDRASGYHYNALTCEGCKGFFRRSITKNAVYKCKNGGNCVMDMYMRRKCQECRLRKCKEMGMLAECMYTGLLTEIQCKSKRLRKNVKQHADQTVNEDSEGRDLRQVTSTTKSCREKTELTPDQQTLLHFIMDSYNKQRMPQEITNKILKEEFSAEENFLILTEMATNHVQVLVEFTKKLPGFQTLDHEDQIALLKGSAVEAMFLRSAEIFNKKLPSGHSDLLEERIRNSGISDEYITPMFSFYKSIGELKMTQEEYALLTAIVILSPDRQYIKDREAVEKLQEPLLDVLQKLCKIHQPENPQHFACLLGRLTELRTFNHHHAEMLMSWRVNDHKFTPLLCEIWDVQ
Sequence of Nuclear receptor subfamily 4 group A member 2 (Homo sapiens) (P43354 whole entry, looked up): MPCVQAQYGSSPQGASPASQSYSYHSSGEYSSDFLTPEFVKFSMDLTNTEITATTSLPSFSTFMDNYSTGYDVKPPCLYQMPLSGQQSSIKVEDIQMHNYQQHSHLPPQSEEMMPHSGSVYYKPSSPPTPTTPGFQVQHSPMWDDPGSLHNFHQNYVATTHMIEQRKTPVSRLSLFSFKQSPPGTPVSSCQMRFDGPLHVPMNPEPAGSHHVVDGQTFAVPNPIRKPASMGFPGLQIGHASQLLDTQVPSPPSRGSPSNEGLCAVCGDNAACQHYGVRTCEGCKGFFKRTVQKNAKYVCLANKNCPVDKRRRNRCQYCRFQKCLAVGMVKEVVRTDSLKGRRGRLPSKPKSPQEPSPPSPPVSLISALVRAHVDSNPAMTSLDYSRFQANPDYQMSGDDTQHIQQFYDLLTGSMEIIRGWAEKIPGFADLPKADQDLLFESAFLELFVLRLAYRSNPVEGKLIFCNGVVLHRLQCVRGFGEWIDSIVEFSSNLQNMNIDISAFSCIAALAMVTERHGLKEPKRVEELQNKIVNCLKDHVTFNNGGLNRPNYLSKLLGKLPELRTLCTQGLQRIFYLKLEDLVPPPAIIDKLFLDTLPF

Consider `CC(C)(O)c1coc(S(=O)(=O)NC(=O)Nc2c3c(cc4c2CCC4)CCC3)c1`, for which the compound was called inactive in assay [1], in [2], in [4], in assay [5], in [6] and in assay [7]. The call in assay [8], in assay [9], in [10], in assay [11], in assay [12] and in [13] was inactive. Further, the outcome in [14] was inactive. Further, the AC50 in assay [3] is 44.5 µM (active).

As for `CCOC(=O)c1ccc(C2CCC(NC[C@H](O)COc3ccc(O)c(NS(C)(=O)=O)c3)CC2)cc1` (stereo not given in full), the compound was classed as inactive in assay [1], in assay [2], in assay [15], in assay [6], in [16] and in [8]. Also, the compound was classed as inactive in assay [10], in assay [12] and in [13]. The AC50 in assay [3] was 48.5 µM (active); in assay [5] it was 54.4 µM (active); in assay [17], 33 µM (active); in [18], 62.3 µM (active); in assay [19], 55.5 µM (active); in [14], 53.8 µM (active).

Consider `Cc1ccc(C)c(O)c1`, for which the compound was called inactive in assay [1], in [2], in assay [3], in [4], in [5] and in [18]. For the same compound, the compound was called inactive in assay [10], in [19], in assay [12], in [13] and in assay [14].

Consider `C=CC(=C)CCC=C(C)C`, for which the result in assay [1], in assay [2], in assay [3], in assay [4], in assay [5] and in [9] was inactive. The result in assay [18], in assay [10], in assay [12] and in assay [13] was inactive.
